# Data from PubChem BioAssay (NCATS).
# Results filed as inconclusive are left out. Where a call stands in place of a potency, no number is given. The source made the active and inactive calls. Calls come from the whole dose curve; as a rule, active = well fitted cell-killing curve with a large enough effect; inconclusive = small, poorly fitted or top-dose-only effect, or effect the other way; inactive = no such curve, though single readings can be large or run the other way.
# Tests used:
# [1] = Quantitative High-Throughput drug screen in 47 multiple myeloma cell lines against the NCATS MIPE library collection: XG6_PLB cell viability assay (AID 1919865); note: nearly all actives have a fitted effect of over 40% in size; note: potency is the fitted concentration of half-maximal effect
# How it was run: (§1)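 500 cells/well per myeloma line exposed to pinned MIPE 4.0 compounds for 48 h at 37 °C, 5% CO2. Viability read as ATP by CellTiter-Glo luminescence, normalised to DMSO-only (100%) and media-only (0%) wells.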
# [2] = Quantitative High-Throughput drug screen in 47 multiple myeloma cell lines against the NCATS MIPE library collection: VP6_DJ cell viability assay (AID 1919867); note: nearly all actives have a fitted effect of over 40% in size; note: potency is the fitted concentration of half-maximal effect
# How it was run: as §1
# [3] = Quantitative High-Throughput drug screen in 47 multiple myeloma cell lines against the NCATS MIPE library collection: PE2_PLB cell viability assay (AID 1919869); note: nearly all actives have a fitted effect of over 35% in size; note: potency is the fitted concentration of half-maximal effect
# How it was run: as §1
# [4] = Quantitative High-Throughput drug screen in 47 multiple myeloma cell lines against the NCATS MIPE library collection: PCM6_Riken cell viability assay (AID 1919870); note: nearly all actives have a fitted effect of over 30% in size; note: potency is the fitted concentration of half-maximal effect
# How it was run: as §1
# [5] = Quantitative High-Throughput drug screen in 47 multiple myeloma cell lines against the NCATS MIPE library collection: OPM2_DSMZ cell viability assay (AID 1919872); note: nearly all actives have a fitted effect of over 30% in size
# How it was run: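 Approved and investigational drugs from MIPE 4.0 were added by pin tool to 500 cells per well. After 48 hours at 37C, ATP-based CellTiter-Glo luminescence indicated remaining viability.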
# [6] = Quantitative High-Throughput drug screen in 47 multiple myeloma cell lines against the NCATS MIPE library collection: KMS11_JCRBsus cell viability assay (AID 1919873); note: nearly all actives have a fitted effect of over 50% in size; note: potency is the fitted concentration of half-maximal effect
# How it was run: as §1
# [7] = Quantitative High-Throughput drug screen in 47 multiple myeloma cell lines against the NCATS MIPE library collection: KMS28BM_JCRB cell viability assay (AID 1919874); note: nearly all actives have a fitted effect of over 35% in size; note: potency is the fitted concentration of half-maximal effect
# How it was run: as §1
# [8] = Quantitative High-Throughput drug screen in 47 multiple myeloma cell lines against the NCATS MIPE library collection: XG1_PLB cell viability assay (AID 1919866); note: nearly all actives have a fitted effect of over 35% in size; note: potency is the fitted concentration of half-maximal effect
# Description: PI: Beverly A. Mock Ph.D.
# Laboratory of Cancer Biology and Genetics,
# Center for Cancer Research, National Cancer Institute,
# National Institute of Health, Bethesda, Maryland
# Drug resistance and disease progression are common in multiple myeloma (MM) patients, underscoring the need for new therapeutic combinations. […] We hypothesized that effective combinations would reduce MYC expression and enhance p16 activity. […] These preclinical data identify potentially useful drug combinations for evaluation in drug-resistant MM and reveal potential mechanisms of combined drug sensitivity.
# Described herein is the primary MIPE qHTS used to cherrypick compounds. Validated compounds were then further tested for potential synergistic activiy.
# [1] […]
# 5; Detector; 425V; Luminescence; Viewlux PerkinElmer. […]
# 1. […] Briefly, the corresponding myeloma cell lines were screened in 1,536-well plates with 500 cells, 5-uL per well for inhibition of cell viability (assessed by measuring ATP levels with CellTiterGlo). […]
# 5. Signal was measured as median relative luminescence units on a ViewLux (PerkinElmer) multiplate reader. […]
# [9] = Quantitative High-Throughput drug screen in 47 multiple myeloma cell lines against the NCATS MIPE library collection: RPMI8226_ATCC cell viability assay (AID 1919871); note: nearly all actives have a fitted effect of over 30% in size; note: potency is the fitted concentration of half-maximal effect
# How it was run: as §1
# [10] = Quantitative High-Throughput drug screen in 47 multiple myeloma cell lines against the NCATS MIPE library collection: UTMC2_PLB cell viability assay (AID 1919868); details: CellTiter-Glo ATP luminescence, 48 h; note: potency is the fitted concentration of half-maximal effect; nearly all actives have a fitted effect of over 55% in size
# How it was run: as §1
SMILES,Potency [1],Potency [2],Potency [3],Potency [4],outcome [5],Potency [6],Potency [7],Potency [8],Potency [9],Potency [10]
COC(=O)C1=CCCN(C)C1,inactive,inactive,inactive,inactive,inactive,inactive,inactive,,,
COc1ccc(C(=O)N2CCCC2=O)cc1,inactive,,inactive,,,20.9 µM (active),8.33 µM (active),inactive,2.35 µM (active),
O=C(O)c1nn(Cc2ccc(Cl)cc2Cl)c2ccccc12,inactive,,inactive,,inactive,inactive,,,inactive,
C[C@@H]1C[C@@H]([C@H](O)CC2CC(=O)NC(=O)C2)C(=O)[C@@H](C)C1,743 nM (active),296 nM (active),1.48 µM (active),935 nM (active),,0.187 µM (active),0.833 µM (active),372 nM (active),0.833 µM (active),833 nM (active)
